Most compounds without a hit are left out; they make up all but 3.2% or so of the library.
DYRK1A inh = inhibitors of rat Dyrk1A kinase. Q63470. ADP-Glo luminescence, NFATc1 peptide. 310,000 tested, 0.43% active. inhibition, % at 12.5 µM. AID 504441; in the data active means inhibition above about 50%;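 further: plate controls were vehicle with enzyme for no effect and no enzyme for full effect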
dFosB activator = activators of mouse delta FosB homodimer. purified delta FosB, TAMRA-CDK5 oligo fluorescence polarization; percent of positive-control signal above neutral wells. 340,000 tested, 0.99% active. activation, % at 25 µM. AID 493131. P13346;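 active means mean activation above about 17%, with every replicate also reaching it, limit read from the data, passing the limit was not always enough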
Rtt109 Vps75 = inhibitors of Candida albicans Rtt109/Vps75 histone acetyltransferase; purified Rtt109/Vps75, ThioGlo CoA-SH fluorescence, 4 h; inhibition, % at 34.9 µM; 330,000 tested, 0.16% active;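 active means inhibition of at least 50% in every replicate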
Target sequence (Q5AAJ8 whole entry, looked up): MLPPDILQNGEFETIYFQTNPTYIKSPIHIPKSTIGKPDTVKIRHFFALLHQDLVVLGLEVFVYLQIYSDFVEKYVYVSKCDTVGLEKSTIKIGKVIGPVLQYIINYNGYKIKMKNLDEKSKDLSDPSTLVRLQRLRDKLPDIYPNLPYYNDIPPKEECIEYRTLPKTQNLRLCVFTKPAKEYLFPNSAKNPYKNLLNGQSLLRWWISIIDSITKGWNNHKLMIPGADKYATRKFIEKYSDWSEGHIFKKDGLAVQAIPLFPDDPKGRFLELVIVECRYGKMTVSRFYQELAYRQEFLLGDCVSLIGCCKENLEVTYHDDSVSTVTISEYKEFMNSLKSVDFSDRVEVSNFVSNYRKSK
SMARCA2 activ = SMARCA2 function activation, primary screen; MG213 cells, MMTV-luciferase reporter, dexamethasone, overnight; activation, % at 9.1 µM; 370,000 tested, 1% active; in the data active means activation above about 7.8%;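 further: 0% = vehicle wells and 100% = reference activator wells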
CDK5 inh = blocks human CDK5/p35 kinase activity | Q00535+Q15078 | Recombinant CDK5/p35, ADP-Glo luminescence, 60 min | inhibition, % at 10 µM | 330,000 tested, 0.01% active | AID 488839;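 active means highest replicate inhibition of at least 50% and at least 75% of replicates reaching 50%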;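 further: plate controls were DMSO neutral control for no effect and GW8510 at 10 µM for full effect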
esBAF inh = SWI/SNF esBAF complex inhibition. mouse ES cells, Bmi1-luciferase knock-in reporter, 24 h; 100% = twice the neutral-well signal. reporter increase, % at 12.5 µM. 350,000 tested, 2% active. AID 602393; in the data active means activation above about 40%;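 further: 0% = median of the plate's neutral control wells and 100% = double that signal; a rise in the Bmi1 reporter signal indicates esBAF inhibition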
SMARCA2 conf = SMARCA2 activation, confirmation screen; AID 652260; MG213 cells, MMTV-luciferase with dexamethasone, luminescence, overnight; MG213 cells expressing E1A, Rb sequestered; DMSO wells 0%, reference activator 100%; activation, % at 9.1 µM; shares compounds with SMARCA2 activ; 3,500 tested, 30% active;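 active means activation above its plate's cutoff, the mean activation of tested wells plus 3 SD, cut at about 7.9% in these data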
VP16 Luc act = counter-screen for SMARCA2 activators: GAL4-VP16 luciferase reporter activation | shares compounds with SMARCA2 activ | HEK293 GAL4-VP16 pG5luc reporter, luciferase luminescence; scaled: DMSO wells 0%, SAHA wells 100% | activation, % at 9.1 µM | 3,500 tested, 41% active | AID 686939;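 active means activation above the solvent-only control well mean plus 3 SD, averaged across control plates, cut at about 5.2% in these data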
* marks the source's active call; other numbers are inactive results; ? = inconclusive; / = no result shown.

SMILES	DYRK1A inh	dFosB activator	Rtt109 Vps75	SMARCA2 activ	CDK5 inh	esBAF inh	SMARCA2 conf	VP16 Luc act
C/C=C/c1ccc2c(c1)O[C@H](CN(C)C(=O)C1CCOCC1)[C@H](C)CN([C@H](C)CO)S2(=O)=O	/	/	/	/	/	0	/	/
C[C@@H]1CCCCO[C@H](CN(C)S(=O)(=O)c2cn(C)cn2)[C@@H](C)CN([C@@H](C)CO)C(=O)c2cc(NC(=O)Cc3ccccc3)ccc2O1	/	/	/	/	/	2	/	/
CCCNC(=O)C[C@@H]1CC[C@H]2[C@@H](COC[C@H](O)CN2C(=O)CC)O1	/	/	/	/	/	-7	/	/
CC(C)OC(=O)CC(=O)CSc1nc2c(cc1C#N)CCCCC2	-5	-13	-17	4	/	/	/	/
COc1ccc(C2=NN(C(=O)CSc3nnc(C)c(=O)n3N)C(c3ccco3)C2)cc1 (configuration not stated)	/	-9	-1	13*	0	/	2	1
CCOC(=O)C1CN(S(C)(=O)=O)c2cc(CC(=O)OC)ccc2O1 (configuration not stated)	-3	-5	-2	8.2*	1	/	-1	1
CN(c1ccccc1)S(=O)(=O)c1cccc(NC(=O)c2cc3ccccc3oc2=O)c1	-7	1	-7	12*	1	54*	-1	6.3*
Cn1c(/C=C/c2ccccc2)nc2ccccc21	21	-3	6	8.9*	22	/	5	7.8*
Cc1noc(C)c1NC(=O)N[C@H]1CC[C@@H](CCNC(=O)C2CCC2)O[C@@H]1CO	/	/	/	/	/	-5	/	/
C=C(C)C(=O)OC1(C(F)(F)F)Oc2cc(C)ccc2NC1=O (configuration not stated)	-4	-17	-1	21*	1	-2	-5	5
Cc1cc(C(=O)CSc2nnc(N)s2)c(C)n1Cc1ccco1	3	0	12	12*	-1	/	5	5
c1ccc(COc2ccc(OCCCN3CCCC3)cc2)cc1	-9	-5	3	8.7*	0	/	7	9.8*
CNC[C@@H]1OCCCC[C@@H](C)Oc2ccc(NS(C)(=O)=O)cc2C(=O)N([C@@H](C)CO)C[C@@H]1C	/	/	/	/	/	-6	/	/
CN(C)c1ccc(NC(=O)c2ccc([N+](=O)[O-])cc2Cl)cc1	-3	4	/	9.7*	0	/	7.9*	12*
Cc1cc(N/N=C/c2cccc(Br)c2)nc2ccccc12	-4	1	0	12*	0	/	4	7.8*
Fc1cccc(C2NN=C(c3ccccc3)S2)c1 (configuration not stated)	5	-5	/	12*	-2	-18	14*	13*
Cn1c2ccccc2c(=O)c2ccc(C#Cc3ccccn3)cc21	/	/	/	2	/	/	/	/
O=C(Cc1csc(NC(=O)Nc2ccc(Cl)cc2)n1)NC1CCCC1	1	?	5	1	2	31	/	/
CN(C)C(=O)C[C@H]1CC[C@H]2[C@@H](COC[C@@H](O)CN2CC2CCCCC2)O1	/	/	/	/	/	0	/	/
O=C(c1ccc(F)cc1)c1cc2ccccc2o1	-2	-4	9	11*	0	64*	8	7.4*
O=C(OCCc1ccccn1)c1cccc([N+](=O)[O-])c1	-2	-7	-1	8.2*	1	18	3	3
C[C@H]1CN([C@@H](C)CO)C(=O)Cc2cc(NC(=O)c3ccncc3)ccc2O[C@@H]1CN(C)S(C)(=O)=O	/	/	/	/	/	2	/	/
COc1ccc(S(=O)(=O)N[C@@H]2CC[C@@H](CC(=O)N3CCC(Cc4ccccc4)CC3)O[C@H]2CO)cc1	/	/	/	/	/	12	/	/
Cc1noc(C)c1S(=O)(=O)Nc1cccc2c1O[C@H](CN(C)C(=O)Nc1ccccc1)[C@H](C)CN([C@@H](C)CO)C2=O	/	/	/	/	/	0	/	/
Cc1ccc2nc(-c3sc4nc(C)ccc4c3N)[nH]c2c1	4	-15	-7	5	3	-22	/	/
SMILES	DYRK1A inh	dFosB activator	Rtt109 Vps75	SMARCA2 activ	CDK5 inh	esBAF inh	SMARCA2 conf	VP16 Luc act
COc1ccc(/C=C/c2noc(-c3ccccc3O)n2)cc1	-3	4	-3	8.6*	1	/	7	7.0*
CCOC(=O)c1sc(NC(=O)Cc2ccc(F)cc2)nc1C	2	-5	-1	8.4*	0	/	4	4
COc1cccc(C(=O)NCCC2=CCCCC2)c1	/	-6	5	12*	1	-9	8	18*
Cc1c(C#N)c2ccccc2n1CC(=O)NC(C)c1ccccc1 (configuration not stated)	13	-9	23	-2	-1	/	/	/
COC(=O)C(N)Cc1ccc(O)c(O)c1 (configuration not stated)	-6	-5	3	-1	1	-5	/	/
COc1cc(/C=C/c2ccc3c(Br)cc(Br)c(O)c3n2)ccc1O	0	-22	2	8.7*	1	6	-16	7.9*
CCCCc1ccc(NC(=O)CC(C)C)cc1	-6	-6	3	9.7*	-3	48*	4	4
COc1ccc(S(=O)(=O)N(C)C[C@@H]2Oc3ccc(NC(=O)C4CC4)cc3C(=O)N([C@H](C)CO)C[C@H]2C)cc1	/	/	/	/	/	-5	/	/
CCCN1C[C@@H](C)[C@H](OC)CN(C)C(=O)c2ccc(NC(=O)Nc3c(C)noc3C)cc2OC[C@H]1C	/	/	/	/	/	3	/	/
Cc1ccc(NC(=O)c2ccc([N+](=O)[O-])cc2Cl)nc1	8	-6	17	9.1*	0	/	6	9.7*
COc1cccc(N2C(=O)CC(NNC(=O)c3cccs3)C2=O)c1 (configuration not stated)	1	-1	-4	-3	-2	/	/	/
C/C=C/c1ccc2c(c1)O[C@H](CN(C)C(=O)NCCC)[C@@H](C)CN([C@@H](C)CO)S2(=O)=O	/	/	/	/	/	4	/	/
O=C(COc1ccc(Br)cc1Br)NNC(=O)c1cccs1	-2	13	1	10*	1	34	7	8.8*
Cc1ccc2nc(-c3ccc(SCC(=O)N4CCc5ccccc54)nc3)[nH]c2c1	-5	8	-13	9.1*	1	/	12*	13*
COc1ccc(CCNC(=O)c2cccn2C)cc1	12	-7	-3	8.3*	-2	50*	5	9.7*
COc1ccc(Nc2nc3cc(-c4ccsc4)sc3c(=O)n2C)cc1OC	/	/	/	3	/	30	/	/
COCC#Cc1cnc2c(c1)C(=O)N([C@H](C)CO)C[C@@H](C)[C@@H](CN(C)S(=O)(=O)c1ccccc1)O2	/	/	/	/	/	-4	/	/
O=C(N/N=C/c1cccs1)c1ccccn1	-1	3	2	10*	2	/	9.6*	8.9*

Compound activity from PubChem BioAssay.
